# Results taken from PubChem BioAssay (NCI).
# Compounds without any hit were thinned out: in the full panel of roughly 83,000, 20% have a hit.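 Compound tested at a single concentration for 48 hours in 96-well plates; a percent growth value below 10 was scored as active.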 Calls of active or inactive are those of the source.
# Test system: M14 melanoma
# Assay: NCI-60 one-dose screen, 48 h (100 = growth as untreated, 0 = no growth, -100 = all killed)
# Conditions: 10 µM unless noted
# Description: Growth inhibition of the M14 human tumor cell line is measured as a screen for anti-cancer activity. Cells are grown in 96 well plates and exposed to the test compound for 48 hours. Compounds are tested at a single concentration, which is 10^-5 M for most compounds. The reported endpoint is percent growth (GI% or GIPRCNT), where numbers from 0 - 100% represent growth inhibition, and numbers from -100% - 0 represent cell death. For example, a value of 40 represents 60% growth inhibition. A value of 0 means no net growth occurred over the course of the experiment. A value of -40 indicates 40% of cells at the beginning of the experiment died by the end of the experiment. A value of -100 means all cells are dead at the end of the experiment.
# NCI-60 Human Tumor Cell Lines Screen was performed using the standard one-dose NCI protocol, which is described in more detail at https://dtp.cancer.gov/discovery_development/nci-60/default.htm.
# Compounds with GIPRCNT values below 10 were considered active. Activity score was based on GIPRCNT using the following formula: […]
# Score is 0 for GIPRCNT values of 100 or above, 50 for GIPRCNT values of 0, and 100 for GIPRCNT values of -100.
row,SMILES,growth
1,O=C1Nc2ccccc2Oc2ccc(S(=O)(=O)CC3CO3)cc21 (stereo not given),57.5% (inactive)
2,O=C1c2c(c3c4cc(Br)ccc4[nH]c3c3ccc4ccccc4c23)C(=O)N1CCO,103% (inactive)
3,CN1CCc2c(sc3ncnc(N/N=C/c4ccc(Cl)c(Cl)c4)c23)C1,-11.8% (active)
4,CCCC(=O)NC(c1ccc(N(CC)CC)cc1)c1cc(C)c2cccnc2c1O (stereo not given),-33% (active)
5,CN(C)c1ccc(/C=C2\Cc3c(F)ccc(Br)c3C2=O)cc1,92.1% (inactive)
6,CS(=O)(=O)Nc1ccc(-c2nn(-c3ccc(S(C)(=O)=O)cc3)cc2/C=C/C(=O)c2ccc(NC(=O)CO[N+](=O)[O-])cc2)cc1,111% (inactive)
7,N#Cc1c(-c2ccc(Cl)cc2)nc(SCc2ccc([N+](=O)[O-])cc2)nc1N1CCNCC1,-81% (active)
8,COc1ccc(-c2nc3ccc(-c4nnc(SCC(=O)Nc5ccc(C(C)=O)cc5)o4)cc3[nH]2)cc1,91.9% (inactive)
9,COc1cc2nc(-c3ccc(C)cc3)cc(OCCCNCC3CCCO3)c2cc1OC (stereo not given),14.3% (inactive)
10,C/C(=N\NC(N)=O)c1c(O)sc(=O)[nH]c1=O,98.8% (inactive)
11,Cc1nc(-c2cc3ccccc3oc2=O)ccc1C(=O)/C=C/c1ccc(Cl)c(Cl)c1,107% (inactive)
12,CCCC(=O)NC(c1cccnc1)c1cc(C)c2cccnc2c1O (stereo not given),27.5% (inactive)
13,COc1ccc(-n2c(SCC(=O)Nc3ccc(-c4nc5ccccc5[nH]4)cc3)nc3ccccc3c2=O)cc1,-26.7% (active)
14,CC(=O)c1ccc(Nc2nc(SC(C)C)nc(-c3ccccc3)c2C#N)cc1,118% (inactive)
15,O=C1Nc2cc(Cl)ccc2/C1=C\c1ccc(OCc2ccc(Br)cc2F)cc1,-43.9% (active)
16,Nc1c(C(=O)c2ccc(Br)cc2)oc2nc(-c3cnccn3)cc(-c3cccs3)c12,98.9% (inactive)
17,COc1cc(OC)c(S(=O)(=O)NNC(=O)c2ccncc2)cc1C(=O)/C=C/c1ccc(C)cc1,56.4% (inactive)
18,COc1ccc(C(=O)/C=C/c2ccc(OCc3ccc(Cl)cc3)c(OC)c2)cc1OC,78.1% (inactive)
19,Nc1nc(N)c2c(n1)NC(c1ccc(C(F)(F)F)cc1)CC(c1ccc(Nc3nc(NCCO)nc(Nc4ccc(Cl)cc4)n3)cc1)=N2 (stereo not given),-86.9% (active)
20,CC(O)C(NC(=O)C1CCCN1C(=O)CNC(=O)C1CC(=O)NCC(=O)NC(Cc2c[nH]c3ccccc23)C(=O)NC(Cc2ccc(O)cc2)C(=O)NCC(=O)NC(CO)C(=O)NC(CCC(N)=O)C(=O)NC(Cc2c[nH]c3ccccc23)C(=O)N1)C(=O)NCC(=O)NC(CCC(N)=O)C(=O)NC(CCCNC(=N)N)C(=O)NC(CC(=O)O)C(=O)O (stereo not given),91.1% (inactive)

row,SMILES,growth
1,CN(C)S(=O)(=O)c1oc(-c2ccccc2)nc1C#N,27.5% (inactive)
2,Clc1ccc2oc3c(NCCCn4ccnc4)c4ccccc4nc3c2c1,49.7% (inactive)
3,COc1ccccc1/C=C/C=N/NC1=NC2C(S1)N(C)C(=O)N2C (stereo not given),19% (inactive)
4,O=C(N/N=C/c1ccco1)c1[nH]c2ccc(Br)cc2c1-c1ccccc1,11.6% (inactive)
5,Cc1c(NC(=O)CSc2nc3sc4c(c3c(=O)n2-c2ccc(Cl)cc2)CCCC4)c(=O)n(-c2ccccc2)n1C,95.2% (inactive)
6,Cc1sc2c(c1C)c(=O)nc1c(-c3nc(-c4ccc(F)cc4)no3)n[nH]n12,107% (inactive)
7,Nc1cc(-c2c[nH]c3ccc(Cl)cc23)nc2cc(-c3c[nH]c4ccc(Cl)cc34)nn12,48.6% (inactive)
8,O=C1c2c(c3c4cccnc4[nH]c3c3ccc4ccccc4c23)C(=O)N1CCO,86.1% (inactive)
9,C[C@@H]1CN(c2ccc3ncc(C#Cc4cncc(C(=O)Nc5ccc(CN6CCN(C)CC6)c(C(F)(F)F)c5)c4)n3n2)C[C@H](C)O1,-76.3% (active)
10,CC1=C(C)C(=O)C(Nc2cccc(C(F)(F)F)c2)=C(Cl)C1=O,85.2% (inactive)
11,Cc1sc2nc(NCc3ccccc3Cl)[nH]c(=O)c2c1C,105% (inactive)
12,O=C(CN1CCOCC1)NNc1ncnc2ccccc12,55.2% (inactive)
13,O=C(N/N=C/c1ccc([N+](=O)[O-])s1)c1[nH]c2ccc(Br)cc2c1-c1ccccc1,-34.5% (active)
14,COc1ccc(C(=O)/C=C/c2ccc(OCc3ccc(C)cc3)c(OC)c2)cc1OC,86.8% (inactive)
15,CC(C)(C)Nc1nc2c(OCCc3ccccc3)cccn2c1-c1cccc(F)c1,-3.59% (active)
16,CN(C)c1ccc(/C=c2\sc3nc4ccccc4n3c2=O)cc1,102% (inactive)
17,C=CCn1c(SCC(=O)c2ccc(Br)cc2)nnc1-c1c[nH]c2ccccc12,97.4% (inactive)
18,Clc1ccc2c(NCCCN3CCOCC3)c3oc4ccccc4c3nc2c1,42.7% (inactive)
19,COc1cc(N=Cc2sc(Nc3nccs3)nc2O)cc(OC)c1OC,79.9% (inactive)
20,c1ccc(CNc2ncnc3ccc(-c4cnc5[nH]ncc5c4)cc23)cc1,94.8% (inactive)
